Screen size: about 47,000 compounds; about 2,800 (6%) were called active. What follows is part of a selection rich in actives, with near analogues and random picks from the rest. Values without a mark were called inactive. Rule as the data show it: active = z-score above about 3 (passing the limit was not always enough); inactive = the rest.

The target of this experiment is Endoribonuclease Dicer (Homo sapiens) (UniProt Q9UPY3). As to the kind of experiment: inhibitors of Dicer pre-microRNA processing, primary screen, biochemical, cat-ELCCA, chemiluminescence (AID 1347074).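 Also: plate controls were vehicle for no effect and no enzyme for full effect; higher signal means more uncleaved substrate so more Dicer inhibition.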 The conditions noted are these: cat-ELCCA pre-miR-21 Dicer processing, at 25 µM, stronger effect = higher value.
Sequence of Endoribonuclease Dicer (Homo sapiens) (Q9UPY3 whole entry, looked up): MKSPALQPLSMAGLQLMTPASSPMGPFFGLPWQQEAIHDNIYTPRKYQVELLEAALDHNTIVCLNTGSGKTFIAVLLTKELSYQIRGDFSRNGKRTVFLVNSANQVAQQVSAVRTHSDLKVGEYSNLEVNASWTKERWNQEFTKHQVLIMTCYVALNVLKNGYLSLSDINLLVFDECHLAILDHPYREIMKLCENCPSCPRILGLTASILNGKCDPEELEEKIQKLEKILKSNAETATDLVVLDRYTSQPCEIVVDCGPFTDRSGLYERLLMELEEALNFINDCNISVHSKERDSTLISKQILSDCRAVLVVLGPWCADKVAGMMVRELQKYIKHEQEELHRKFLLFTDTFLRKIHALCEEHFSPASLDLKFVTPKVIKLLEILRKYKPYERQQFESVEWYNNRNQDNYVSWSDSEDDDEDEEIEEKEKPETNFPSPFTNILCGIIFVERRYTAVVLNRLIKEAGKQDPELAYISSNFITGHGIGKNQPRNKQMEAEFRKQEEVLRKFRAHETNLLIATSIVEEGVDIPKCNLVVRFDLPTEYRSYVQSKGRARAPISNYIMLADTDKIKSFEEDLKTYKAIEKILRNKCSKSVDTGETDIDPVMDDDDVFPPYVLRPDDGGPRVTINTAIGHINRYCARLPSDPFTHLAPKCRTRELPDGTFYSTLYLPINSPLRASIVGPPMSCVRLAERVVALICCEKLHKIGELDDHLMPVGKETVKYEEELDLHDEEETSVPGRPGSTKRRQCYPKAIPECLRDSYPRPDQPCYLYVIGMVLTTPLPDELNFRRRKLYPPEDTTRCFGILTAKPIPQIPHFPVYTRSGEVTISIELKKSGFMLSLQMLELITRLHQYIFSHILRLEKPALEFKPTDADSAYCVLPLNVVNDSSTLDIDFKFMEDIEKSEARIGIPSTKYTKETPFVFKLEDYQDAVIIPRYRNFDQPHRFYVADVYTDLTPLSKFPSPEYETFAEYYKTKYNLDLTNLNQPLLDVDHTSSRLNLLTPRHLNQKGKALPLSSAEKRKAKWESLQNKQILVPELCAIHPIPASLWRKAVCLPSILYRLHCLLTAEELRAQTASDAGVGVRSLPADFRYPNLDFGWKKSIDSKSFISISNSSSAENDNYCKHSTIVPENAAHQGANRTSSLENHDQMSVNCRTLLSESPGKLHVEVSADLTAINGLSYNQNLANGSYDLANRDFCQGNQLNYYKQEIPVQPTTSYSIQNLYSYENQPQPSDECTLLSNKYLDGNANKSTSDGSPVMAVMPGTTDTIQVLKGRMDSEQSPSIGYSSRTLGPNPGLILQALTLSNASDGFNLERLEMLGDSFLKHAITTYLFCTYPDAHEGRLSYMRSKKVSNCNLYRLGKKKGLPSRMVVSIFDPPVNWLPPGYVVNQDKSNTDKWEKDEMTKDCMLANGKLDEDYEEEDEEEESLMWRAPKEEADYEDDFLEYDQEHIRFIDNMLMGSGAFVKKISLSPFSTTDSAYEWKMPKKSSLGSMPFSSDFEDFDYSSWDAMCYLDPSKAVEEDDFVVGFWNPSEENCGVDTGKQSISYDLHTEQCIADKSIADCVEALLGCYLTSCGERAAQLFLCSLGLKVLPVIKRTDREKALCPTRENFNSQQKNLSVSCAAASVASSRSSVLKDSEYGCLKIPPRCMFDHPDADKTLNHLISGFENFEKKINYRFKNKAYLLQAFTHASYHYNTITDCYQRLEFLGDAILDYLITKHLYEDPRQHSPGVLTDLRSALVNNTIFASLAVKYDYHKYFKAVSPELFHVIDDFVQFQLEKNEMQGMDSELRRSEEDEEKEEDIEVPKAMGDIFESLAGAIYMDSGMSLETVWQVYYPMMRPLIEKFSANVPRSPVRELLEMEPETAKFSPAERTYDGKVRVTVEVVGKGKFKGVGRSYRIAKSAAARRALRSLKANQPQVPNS
As to `C=CCOc1cccc(C2c3c(oc4ccccc4c3=O)C(=O)N2c2ccc(C)cn2)c1` (stereo unspecified), the z-score was 0.54. Consider `O=C1/C(=C/c2ccc3c(c2)OCO3)CCC/C1=C\c1ccc2c(c1)OCO2`, for which the z-score was -1.56. Then `O=C1C(=O)N(c2cccnc2)C(c2ccc(Br)cc2)/C1=C(\O)c1ccc(Cl)cc1` (stereo unspecified), with 0.32; and `CC(C)(C)c1ccc(-c2cc(NC(=O)c3ccc(Cl)cc3)n[nH]2)cc1`, with 1.49; and `CCc1ccc(C(=O)/C=C/Sc2ccccn2)cc1`, with 4.22 (active). With `CCN1/C(=C\C=C\c2scc[n+]2CC)Sc2c1ccc1ccccc21`, the z-score was -2.64. With `Cc1c(C)c(C)c(CSCC(=O)N/N=C/C=C/c2ccccc2)c(C)c1C`, the z-score was 1.61. For `COc1ccccc1C1CCN(S(=O)(=O)c2ccc(Oc3c(Cl)cccc3[N+](=O)[O-])cc2)CC1`, the z-score is 1.46. `O=C(Nc1cc(C(F)(F)F)cc(C(F)(F)F)c1)c1csc([N+](=O)[O-])c1`: the z-score was 1.87. As for `CC1=C(C(=O)OCC2CCCO2)C(c2cccs2)C2=C(CC(c3cccs3)CC2=O)N1` (stereo unspecified), the z-score is 1.27. Then `Cc1ccc(-c2cc3nccc(-c4ccccc4O)n3n2)cc1`, with 3.02 (active); and `O=C(c1ccco1)N1CCC2(Cl)CCCCC2C1c1ccccc1` (stereo unspecified), with -2.84; and `N#Cc1ccsc1N1C(=O)c2ccccc2C1=O`, with 0.31. As to `CCOC(=O)c1c(C)nn(-c2ncccc2[N+](=O)[O-])c1C`, the z-score is -0.17. In the case of `COC(=O)C(Cc1c[nH]c2ccccc12)NC(=O)CN1CCCCC1` (stereo unspecified), the z-score was 4.61 (active). Regarding `COC(=O)CCS(=O)(=O)c1ccc2ccccc2c1`, the z-score is 1.34. For the compound `CC(C)(C)n1cnnc1Sc1ccc([N+](=O)[O-])cn1`, the z-score was 2.43. For `CN(C)c1ccc(C2/C(=C(/O)c3ccccc3)C(=O)C(=O)N2CCO)cc1` (stereo unspecified), the z-score was -1.23. Regarding `COc1ccc(CCNC(N)=O)cc1OC`, the z-score was 5.13 (active). In the case of `Cc1oc(C(C)(C)C)cc1C(=O)Nc1ccc(SCc2cccc(Cl)c2F)cc1`, the z-score was -1.58. With `Cn1ccnc1SCC(=O)Nc1cccc2nsnc12`, the z-score was -4.69.

In the case of `O=C(O)/C=C/C(=O)Nc1cccc([N+](=O)[O-])c1`, the z-score is 1.26. For `CCOc1cc(C)c(S(=O)(=O)NCc2ccccn2)cc1C`, the z-score was 0.63. The figure for `Nc1nc(COc2ccccc2Cl)ncc1S(=O)(=O)c1ccccc1` is -2.39; for `O=C(O)c1ccc(NS(=O)(=O)c2cccc3nsnc23)cc1` it is 1.86; for `Cc1cccc(Nc2nc(-c3ccccc3)cs2)n1` it is 3.09 (active).

Turning to `Cc1cc(OCC(=O)O)cc2c1C(=O)CC(C)(C)O2`, the z-score was 1.97. Regarding `CCOC(=O)c1c(C)n(CCOc2ccc(F)cc2)c2ccc(O)cc12`, the z-score is 4.76 (active). Take `CCCCOc1cc(O)c2c(=O)cc(-c3ccccc3)oc2c1`: the z-score is -0.66. Regarding `NC(=S)NNC(=O)c1cccc(C(F)(F)F)c1`, the z-score was 33.4 (active). The figure for `Cc1cc(C)c(C#N)c(Nc2cccc(Br)c2)n1` is 0.66.

Take `CCOC(=O)c1sc2ccccc2c1N`: the z-score was 0.22.

For the compound `COC(=O)C(C)N(C#N)c1nc(N(C)C)nc(N(C)C)n1` (stereo unspecified), the z-score is 5.93 (active). Consider `NC(=O)C1CCN(C(=O)C2CC(c3ccc(Cl)cc3)=NO2)CC1` (stereo unspecified), for which the z-score was -1.13. Turning to `O=c1c2cc(-c3ccccc3)sc2n(Cc2ccccc2Cl)c(=O)n1-c1ccccc1`, the z-score was 0.38. `O=C(O)c1cnc(NCc2ccccc2)s1`: the z-score was -1.01.

With `COc1ccc(S(=O)(=O)N2CCCCC2)cc1Br`, the z-score is 4.32 (active). Then `COC(=O)c1sccc1NNS(=O)(=O)c1ccc(C)cc1`, with 0.67. Regarding `CC(=O)Nc1ccc(C(=O)CSc2nc3nc(C)cc(C)c3c(=O)[nH]2)cc1`, the z-score was -0.34. For the compound `COc1ccc(OCC(O)CN2CCC(C)CC2)cc1` (stereo unspecified), the z-score was -0.23. Then `CCCc1cc(=O)n2[nH]c(SCc3ccccc3)nc2n1`, with 0.14. As to `COc1ccc(-c2nn3c(-c4ccc(OC)cc4)nnc3c3ccccc23)cc1`, the z-score is 3.15 (active).

Take `CC1CCc2c(sc3ncnc(SC(C)C(=O)O)c23)C1` (stereo unspecified): the z-score is -0.91. `O=C1COCC(=O)N1c1ccc(F)cc1F`: the z-score was 2.81. Regarding `O=C(O)CSCC(=O)Nc1ccccc1Sc1ncnc2cc(-c3ccccc3)sc12`, the z-score was -0.26. For the compound `C=CCOc1ccc2c(=O)c(Oc3cc(C)ccc3C)coc2c1`, the z-score was 1.12. In the case of `O=C1CC(c2ccccc2)N(c2ccc(OC(F)(F)F)cc2)C(=S)N1` (stereo unspecified), the z-score was -0.98. As to `Nc1nc2c(c(=O)[nH]1)C(c1ccccc1F)CC(=O)N2` (stereo unspecified), the z-score is -1.01. Then `O=c1c2c(-c3ccc(Cl)cc3)csc2nc2c3ccccc3c(N3CCN(CCO)CC3)nn12`, with -0.37.

Consider `Oc1ccccc1-c1nc(/C=C/c2ccc(F)cc2)no1`, for which the z-score is -0.19. On to `Cc1cc(C)cc(N2CC(C)Cn3c2nc2c3c(=O)n(CC(=O)O)c(=O)n2C)c1` (stereo unspecified), for which the z-score is -0.04. Then `Fc1ccc(Nc2nnns2)cc1`, with 2.65; and `Cc1c(Cc2c(F)cccc2Cl)c(=O)oc2cc(OC(=O)c3ccccc3Cl)ccc12`, with -0.2. On to `Cc1ccc(N2CC(=O)N(/N=C/c3ccc4c(c3)OCO4)CC2=O)cc1`, for which the z-score was 3.3 (active).

In the case of `CCCCNC(=O)Nc1onc(-c2c(Cl)cccc2Cl)c1C(=O)OC`, the z-score is 0.02. Then `O=C1/C(=C/c2cc(Br)cs2)Cc2ccccc21`, with -0.91; and `CC(C)OC(=O)Cn1nc(C(F)(F)F)c2c1CCCC2`, with 0.31. With `CCCOC(=O)C1=C(C)Nc2nnnn2C1c1cc(Br)ccc1OC` (stereo unspecified), the z-score is 3.54 (active).

As to `O=C1c2ccccc2C(=O)C1c1ccccc1F`, the z-score is 20.4 (active). `Cc1oc2cc(Br)c(O)cc2c1C(=O)OC(C)C`: the z-score is 3.81 (active). Regarding `CC(Oc1cccc2c(=O)c3ccccc3oc12)C(=O)O` (stereo unspecified), the z-score is -0.48. Consider `COC(=O)c1ccc(/C=C/c2nc3cc(C)c(C)cc3o2)cc1`, for which the z-score was -0.26. The figure for `Cn1nccc1NC(=O)CC(CC(=O)O)c1ccccc1` (stereo unspecified) is -0.73; for `Cc1c2occ(-c3ccccc3)c2cc2c1oc(=O)c1ccccc12` it is 2.4. Take `CN(C)[C@@H]1C(=O)C(C(N)=O)=C(O)[C@@]2(O)C(=O)C3=C(O)c4c(O)ccc(Cl)c4[C@@H](O)[C@H]3C[C@@H]12`: the z-score is 0.22. For the compound `O=C(C1Sc2nnc(-c3ccccc3)n2NC1c1ccc(F)cc1)N1CCOCC1` (stereo unspecified), the z-score was 2.92. With `FC(F)(F)c1ccnc(NCCNc2nccc(C(F)(F)F)n2)c1`, the z-score is -0.42. In the case of `Cc1nc(-c2cc(C#N)c(SCCNS(=O)(=O)c3ccc(Cl)cc3Cl)nc2C)cs1`, the z-score is -0.5. Then `O=c1c(-c2ccc(OC3O[C@H](CO)[C@@H](O)[C@H](O)[C@H]3O)cc2)coc2cc(O)cc(O)c12` (stereo partly specified), with 0.24; and `COCCCNC(=S)N/N=C/c1ccccc1Cl`, with -0.35; and `CCCc1cc(=O)oc2c1c(C)nn2-c1cccc(Cl)c1`, with -1.83.

Turning to `O=C(O)CC1S/C(=N\N=C\c2ccco2)NC1=O` (stereo unspecified), the z-score is -0.87. Take `O=C(c1cccn1-c1ccc(F)cc1)C(F)(F)F`: the z-score was -0.2. Then `CC(C)(C)OC(=O)n1ccc2cc(Br)ccc21`, with 3.27 (active); and `Cc1ccc2nsnc2c1S(=O)(=O)N1CCCC1C(=O)O` (stereo unspecified), with -1.03; and `C=CCn1c(SCc2nc3ccccc3[nH]2)nnc1-c1ccccc1`, with 4.03 (active). Turning to `Cc1cc(-c2ccccc2)n2nc(C)cc2n1`, the z-score is 0.05. As to `CC(C)Cn1c(Cn2c3ccccc3c3ccccc32)n[nH]c1=S`, the z-score is 3.9 (active). Regarding `COc1cc(O)ccc1C1Nc2c(C)cc(C)cc2-c2cc(C)nn21` (stereo unspecified), the z-score was 2.86. With `CNC(=O)NC(=O)CSc1ncnc2sc(-c3ccccc3)cc12`, the z-score is -1.14. Take `O=C(c1cccs1)N1CCN(Cc2ccc3c(c2)OCO3)CC1`: the z-score was 0.63. The figure for `O=c1[nH]nc(Sc2ncc(Br)cc2[N+](=O)[O-])n1-c1ccc(Cl)cc1` is -0.78.

With `COc1ccc(OCCn2cc(C(=O)C3CC3)c3ccccc32)cc1`, the z-score is 3.94 (active).

As for `Cc1[nH]nc2c1C(c1ccccc1Cl)C(C#N)=C(N)O2` (stereo unspecified), the z-score is -1.03.

With `Cc1ccc(-n2nnnc2-c2cnc3ccccc3c2C)cc1`, the z-score was -0.58. On to `CC(C)(C)c1cc(N/C=C/c2nnnn2-c2ccccc2)no1`, for which the z-score is -0.3. Then `Nc1cccc(-c2cc(-c3ccccc3)nc(-c3cccc(N)c3)n2)c1`, with 8.06 (active). Then `Cc1onc(-c2c(Cl)cccc2Cl)c1C(=O)NN(C)c1ccc([N+](=O)[O-])cn1`, with 0.9; and `CC1(C)N=C(N)N=C(N)N1c1ccccc1C(F)(F)F`, with 1.59. `Cc1cc(=O)[nH]c(SCc2cn3c(C)cc(C)nc3n2)n1`: the z-score was 2.76. For `Cc1cc(C)c2c(-n3cccc3)c(C(=O)c3ccc(Cl)cc3)sc2n1`, the z-score was -2.32. Consider `O=C1NNC(c2ccccc2)=N/C1=C\c1ccc(Cl)cc1`, for which the z-score was -3.16. Then `CCOC(=O)CSC(=NC)NNC(=O)c1c(C)nc2cc(C)ccn12`, with -0.21; and `Cn1nc(Oc2nc(N3CCCCC3)nc(N3CCCCC3)n2)ccc1=O`, with 1.65; and `CCOC(=O)c1sc(N2C(=O)c3oc4ccccc4c(=O)c3C2c2cccs2)nc1C` (stereo unspecified), with 1.43. In the case of `CC(C)OC(=O)C1C(=O)CC(C)(O)C(C(=O)OC(C)C)C1c1ccc(Br)cc1` (stereo unspecified), the z-score is -1.31.

Source of the values: PubChem BioAssay AID1347074 (Center for Chemical Genomics, University of Michigan, 2019).
